# Reference: ChEMBL document CHEMBL3433997, “St. Jude Leishmania screening dataset” (2016)
# Columns and labels:
# Assay type in all cases: functional
# [1] = molecular target: Solute carrier family 2, facilitated glucose transporter member 1 (Homo sapiens) (UniProt P11166); assay: ST_JUDE_LEISH: Cytotoxicity at 2uM final concentration against transgenic Leishmania Mexicana promastigotes LmGLUT1 that are glucose transport deficient and complemented with the human glucose transporter GLUT1. Activity is measured by DNA content using SYBR green in vitro
# Solute carrier family 2, facilitated glucose transporter member 1 (Homo sapiens), sequence (P11166 whole entry): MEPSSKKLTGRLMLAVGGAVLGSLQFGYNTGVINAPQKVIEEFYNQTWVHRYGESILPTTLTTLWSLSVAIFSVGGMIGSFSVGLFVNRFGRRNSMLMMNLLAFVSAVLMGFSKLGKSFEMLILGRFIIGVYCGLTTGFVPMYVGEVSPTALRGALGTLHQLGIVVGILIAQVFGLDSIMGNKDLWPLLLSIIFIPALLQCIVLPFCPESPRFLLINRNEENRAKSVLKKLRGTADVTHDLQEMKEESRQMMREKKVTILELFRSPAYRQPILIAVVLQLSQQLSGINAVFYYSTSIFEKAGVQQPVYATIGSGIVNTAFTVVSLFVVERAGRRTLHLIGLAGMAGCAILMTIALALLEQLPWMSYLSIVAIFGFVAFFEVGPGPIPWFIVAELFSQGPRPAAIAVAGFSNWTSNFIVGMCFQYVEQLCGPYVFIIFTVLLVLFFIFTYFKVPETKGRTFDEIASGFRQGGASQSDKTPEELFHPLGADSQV
# [2] = molecular target: Hexose transporter 1 (Plasmodium falciparum) (UniProt O97467); assay: ST_JUDE_LEISH: Cytotoxicity at 2uM final concentration against transgenic Leishmania Mexicana promastigotes LmPfHT that are glucose transport deficient and complemented with the Plasmodium falciparum hexose transporter. Activity is measured by DNA content using SYBR green in vitro
# [3] = molecular target: Glucose transporter (Leishmania mexicana) (UniProt O61059); assay: ST_JUDE_LEISH: Cytotoxicity at 2uM final concentration against transgenic Leishmania Mexicana promastigotes LmGT2 that are glucose transport deficient and complemented with the L. Mexicana glucose transporter 2. Activity is measured by DNA content using SYBR green in vitro
Compound,inhibition [1],inhibition [2],inhibition [3]
O=C(NCc1ccc(Cl)c(Cl)c1)c1ccc(C2CCN(Cc3ccc4[nH]cnc4c3)CC2)cc1,2.71%,1.42%,0.28%
COC(=O)c1cccc(NC(=O)NCCNc2ccnc(Nc3ccc(F)cc3)n2)c1,4.31%,3.02%,2.45%
O=C(/C=C/c1ccc(Cl)c(Cl)c1)NCCCCCN1CCC(NC(=O)c2cc(Cl)ccc2F)CC1,2.96%,1.12%,-0.02%
COc1cc(NC(=O)c2sc(-c3ccc(Cl)cc3)cc2NC(=O)c2cccc(N(C)C)c2)ccc1OCCN1CCCC1,0.3%,0.22%,0.53%
O=C(Nc1ccc(OC2CCN(Cc3ccsc3)C2)c(Cl)c1)c1ccc2ncccc2c1 (stereo not given),-0.7%,0.74%,-0.92%
